Measurements from PubChem BioAssay AID602229 (The Scripps Research Institute Molecular Screening Center, 2012).
Screen size: about 360,000 compounds; about 1,300 (0.36%) were called active.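 The calls were made as follows: active = inhibition above the mean of all tested compounds plus 3 SD (cut at about 70% in these data); inactive = the rest.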 The list comes from a sample in which actives are over-represented; it also holds similar structures and randomly drawn compounds.

The compounds below were run against Photoreceptor-specific nuclear receptor (Homo sapiens) (UniProt Q9Y5X4) (assay: NCOR release from NR2E3 in cells – cell-based, luminescence, CHO-S, Gal4-NCOR/VP16-NR2E3, primary screen (AID 602229;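 also: 0% = DMSO with NR2E3 transfected cells and 100% = cells lacking NR2E3 construct; higher means lower luciferase signal from less NR2E3 corepressor binding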)). Details: CHO-S Gal4-NCOR/VP16-NR2E3 two-hybrid, luciferase; at 3.98 µM; active compounds read high.
Photoreceptor-specific nuclear receptor (Homo sapiens), sequence (Q9Y5X4 whole entry, looked up, the tested form may be a part): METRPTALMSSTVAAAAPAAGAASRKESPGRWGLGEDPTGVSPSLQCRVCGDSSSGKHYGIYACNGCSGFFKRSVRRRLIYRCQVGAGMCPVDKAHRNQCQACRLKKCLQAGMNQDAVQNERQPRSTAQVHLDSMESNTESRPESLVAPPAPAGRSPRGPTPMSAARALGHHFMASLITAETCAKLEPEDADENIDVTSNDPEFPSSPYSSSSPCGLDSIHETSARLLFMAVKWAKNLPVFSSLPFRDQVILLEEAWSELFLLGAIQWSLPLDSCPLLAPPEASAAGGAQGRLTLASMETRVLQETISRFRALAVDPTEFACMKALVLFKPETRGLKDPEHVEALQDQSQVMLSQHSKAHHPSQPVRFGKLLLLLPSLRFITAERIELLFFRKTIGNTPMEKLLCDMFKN

Inhibition of corepressor binding, active:
CN(Cc1cn(Cc2ccc(C(F)(F)F)cc2)nn1)C1CN(Cc2cn(Cc3ccc(C(F)(F)F)cc3)nn2)S(=O)(=O)C1 (stereo unspecified) 86%
C=CCn1c(C)cc(C2=NNC(=NCC)SC2)c1C 89.3%
Cc1[nH]n(-c2cccc(Cl)c2)c(=O)c1-c1ccc(Cl)cc1 85%
O=C(/C=C/c1ccc([N+](=O)[O-])o1)NNC(=O)c1ccc(F)cc1 101%
CN(O)C(=S)c1ccccc1 98.8%

Inhibition of corepressor binding, inactive:
COc1ccccc1CNC(=O)CNC(=O)c1cn(-c2ccccc2OC)c(=O)c2ccccc12 6.65%
O=C(Nc1nnc(-c2ccc(Cl)cc2)o1)c1ccccc1Br -48%
Cc1cc(C)n(CCC(=O)N2CCN(S(=O)(=O)c3ccc(C)c(C)c3)CC2)n1 3.36%
O=C(CCNC(=O)c1ccc(Cl)cc1)NC1CCCc2ccccc21 (stereo unspecified) -14.3%
CCCCC[C@@H]1C=C(C(=O)OCC)[C@H](c2ccccc2)N1S(=O)(=O)c1ccc(C)cc1 16.2%
CC(=O)Nc1ccc(S(=O)(=O)NCC(=O)OCc2cc(=O)oc3ccc4ccccc4c23)cc1 -8.3%
Cc1nc2c(OCc3ccc(Cl)cc3Cl)cccn2c1N(C)CC1CC1 -9.82%
Cc1nc([N+](=O)[O-])c(NCCCO)n1Cc1ccccc1 -10.6%
N#CC1=C(N)Oc2[nH]c(=S)[nH]c(=O)c2C12C(=O)Nc1ccccc12 (stereo unspecified) -7.36%
Cc1cc(C)c(C)c(S(=O)(=O)Nc2cccnc2)c1C -21.1%
Cc1ccc(S(=O)(=O)N2CCN(C(=O)COC(=O)CNC(=O)c3ccc(C(C)(C)C)cc3)CC2)c(C)c1 1.29%
CCC(=O)N1CCN=C1SCc1ccc(F)cc1 3.93%
COc1ccc(-n2nc(C(=O)Nc3cc(OC)c(OC)c(OC)c3)c3ccccc3c2=O)c(OC)c1 -8.33%
CCOC(=O)N1CCN(C(=O)C2CCCN(c3ncnc4c3sc3cccc(F)c34)C2)CC1 (stereo unspecified) -2.23%
O=C(CN1C(=O)CCS(=O)(=O)c2ccccc21)NCc1ccc(F)cc1 -8.57%
Cc1csc(NC(=O)CSc2ccc(-c3ccc(F)cc3)nn2)n1 11.9%
C=C(Br)CN1CCN(CC(=C)Br)CC1 -7.79%
Cc1nc(NC(=O)CCC(=O)O)sc1C(=O)N(C)C -26.6%
O=C(NCc1ccccc1)c1cccc(NC(=O)C2CCCCC2)c1 -12.6%
CC(C)(C)c1ccc(Oc2ccc(N)cc2)cc1 62.9%
CCOC(=O)C1=NNC2(c3ccc(Cl)cc3)C(=O)N(c3cc(C)cc(C)c3)C(=O)C12 (stereo unspecified) 3.14%
